PubChem BioAssay AID504847 (National Center for Advancing Translational Sciences (NCATS), 2011)
Where “and” joins values, the source holds several entries; their conditions need not be identical. Equal entries are not always repeated. Hit rate of the full screen: of about 400,000 compounds, about 3,700 (0.93%) were called active. Inconclusive results (about 3%) are left out. Only a selection was taken, and actives are over-represented in it overall. Some structures have more than one record in an assay (separate samples or runs), and their calls can disagree. A number with no mark means an inactive call. Calls follow the shape of the dose curve; as a rule, active = well fitted inhibition curve with a large enough effect; inconclusive = small, poorly fitted or top-dose-only effect, or another doubt; inactive = no such curve, though single readings can be large or run the other way.

target: Vitamin D3 receptor (Homo sapiens) (UniProt P11473); experiment: Inhibitors of the vitamin D receptor (VDR): qHTS; conditions: VDR-SRC2-3 peptide fluorescence polarization, 2 h; max response, negative = inhibition: hits give low values
Sequence (P11473 whole entry, looked up): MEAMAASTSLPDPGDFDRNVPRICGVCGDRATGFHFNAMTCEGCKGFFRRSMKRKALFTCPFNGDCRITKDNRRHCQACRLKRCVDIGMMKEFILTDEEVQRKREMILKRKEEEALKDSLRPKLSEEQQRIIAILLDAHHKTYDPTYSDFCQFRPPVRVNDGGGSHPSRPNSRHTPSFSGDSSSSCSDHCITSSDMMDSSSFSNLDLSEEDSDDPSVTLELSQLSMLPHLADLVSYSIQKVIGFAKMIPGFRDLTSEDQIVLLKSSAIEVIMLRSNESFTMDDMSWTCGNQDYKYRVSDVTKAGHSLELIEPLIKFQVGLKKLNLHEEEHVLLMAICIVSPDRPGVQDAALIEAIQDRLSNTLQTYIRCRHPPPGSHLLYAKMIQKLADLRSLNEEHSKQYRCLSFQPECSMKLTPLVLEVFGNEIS
From the text: The vitamin D receptor (VDR) is a ligand-activated transcription factor and is partially responsible for the regulation of the endocrine system. This includes the transcriptional regulation of genes involved in the production of the parathyroid hormone (PTH) and the regulation of the blood calcium level. High levels of PHT can cause hypercalcemia in the case of primary and tertiary hyperparathyroidism. The VDR-mediated gene regulation, activated by its ligand 1,25-dihydroxyvitamin D3 (1,25-(OH)2D3), is governed by the recruitment of coactivators. Our hypothesis is that small molecules, with the ability to inhibit the interaction between VDR and certain coactivators, are able to selectively modulate VDR-mediated transcription. Our long term objective is the application these VDR-coactivator inhibitors to study the role of VDR-coactivator binding for specific VDR regulated genes. Ultimately, these molecules can be developed into new treatments for hypercalcemic hyperparathyroidism. No small molecule or non-peptide inhibitors are known for the VDR-coactivator interaction.
In a collaboration between the University of Wisconsin, Milwaukee and the NIH Chemical Genomics Center (NCGC) a HTS-compatible enzymatic assay was developed. The assay uses fluorescence polarization as its read-out to measure the inhibition between VDR and coregulator peptide SRC2-3 exerted by small molecules. This assay was used to screen the NIH Molecular Libraries Small Molecule Repository (MLSMR).
NIH Chemical Genomics Center [NCGC]
NIH Molecular Libraries Probe Centers Network [MLPCN]
Assay Submitter (PI): Alexander Arnold, University of Wilwaukee
Both solutions are kept at 4 deg C and protected from light and dispensed using a Kalypsys dispenser. Then 23nl of compounds and controls are added with Kalypsys pintool. […] Plate is centrifuged at 1000 RPM for 15 seconds to remove any residual bubbles. The plate is then incubate at ambient room temperature for 2 hours.
% is scaled to controls: 0 for no effect and ±100 for the full control effect; potency is read from the fitted curve at half-maximal effect.

SMILES	Potency	max response, negative = inhibition
C=CCN1C(=O)NC(=O)/C(=C/c2ccc(OCC(=O)Nc3ccc(C)cc3)cc2)C1=O	70.8 µM (active)	
CCC1(c2ccccc2)C(=O)NC(=O)N(C)C1=O (stereo unspecified)		3.76%
Clc1ccc([C@@H]2C[C@H]3CC[C@@H]2N3)cn1		3.4%
CO[C@H]1[C@@H](O)[C@@H](C)O[C@H](O[C@H]2[C@H](Oc3cccc4c(O)c5c(=O)oc6ccc(C)c7c(=O)oc(c34)c5c67)O[C@H](C)[C@H](O)[C@@H]2O)[C@@H]1O		14.9%
C[C@@H]1C[C@H]2CC[C@H](O2)[C@H](C)C(=O)O[C@@H](C)C[C@@H]2CC[C@@H](O2)[C@@H](C)C(=O)O[C@H](C)C[C@H]2CC[C@H](O2)[C@H](C)C(=O)O[C@@H](C)C[C@@H]2CC[C@@H](O2)[C@@H](C)C(=O)O1		8%
COC(=O)C1=C(c2ccccc2)C[C@@H]2CC[C@H]1N2C(=O)NCc1ccco1		-7.95%
CN[C@@H]1C[C@H]2O[C@@](C)([C@@H]1OC)n1c3ccccc3c3c4c(c5c6ccccc6n2c5c31)C(=O)NC4		1.57% and -1.64%
Cc1cc(C=C2C(=O)NC(=O)NC2=O)c(C)n1-c1ccncc1		-27.9%
Cc1cccc([C@H](C)c2cnc[nH]2)c1C		7.28%
Cc1ccnc(-n2c(C)cc(/C=C3\C(=O)NC(=S)N(C)C3=O)c2C)c1	39.8 µM (active)	
c1csc(CN2CCCC3(CCNCC3)C2)n1		-8.79%
N#CC(C#N)=Cc1cc(O)c(O)c([N+](=O)[O-])c1	44.7 µM (active)	
C=CCSSCC=C	20 µM (active)	
O=c1[nH]c(O)c(C=Nc2cc(F)cc(F)c2)c(=O)[nH]1		-6.29%
CC(C)(Cc1c[nH]c2ccc(Cl)cc12)NCCOc1ccccc1OCC1CC1		-1.04% and 2.67%
CCC(=O)c1ccc(OCC(=O)N2CCN(CC(=O)Nc3ccc(C)cc3)CC2)cc1		0.567%
C=CCN1CCC23c4c5ccc(O)c4O[C@H]2C(=O)CC[C@@]3(O)C1C5 (stereo partly specified)		-0.103% and 4.39%
CC(=O)c1c(O)c(C)c(O)c(Cc2c(O)c3c(c(C(=O)/C=C/c4ccccc4)c2O)OC(C)(C)C=C3)c1O	14.1 µM (active) and 8.91 µM (active) and 39.8 µM (active)	
Cc1ccc2c(c1)=C/C(=C\c1c(O)[nH]c(=O)[nH]c1=O)C(=O)N=2	89.1 µM (active)	
COc1ccccc1-c1[se]c2ccccc2c1I		-10.1%
CCN1C[C@@]2(COC)CC[C@H](OC)[C@]34[C@@H]1[C@]1(OCO[C@@]15C[C@@H](OC)C1C[C@H]3[C@H]5[C@@H]1OC)[C@H](O)[C@@H]24		1.56%
O=C(O)c1cc[c]([Sb](=[O])([OH])[OH])cc1[N+](=O)[O-]		-21.9%
c1csc(CN2CC3(CCNCC3)C2)n1		2.29%

SMILES	Potency	max response, negative = inhibition
COc1cc2c(cc1OC)[C@@H]1C(=O)c3ccc(O)c(CC=C(C)C)c3OC1CO2 (stereo partly specified)		10.7%
CCOC(=O)C(O)(c1ccc(NC(=O)c2ccco2)c(OC)c1)C(F)(F)F (stereo unspecified)		9.73%
CCNC[C@H](O)c1cccc(O)c1		-1.81%
O=C1CCc2cccc3c2N1CC3		-0.897%
Fc1ccc(C(OCCN2CCN(C/C=C\c3ccccc3)CC2)c2ccc(F)cc2)cc1		-15.8%
O=C1NC(=O)N(c2ccccc2)C(=O)/C1=C/c1ccc([N+](=O)[O-])s1	50.1 µM (active)	
C=CCN1CCC2(C)c3cc(O)ccc3CC1[C@@H]2C (stereo partly specified)		1.58%
C=CCN(CC=C)C(=O)Nc1ccc(OCC)cc1		-2.13%
C/C(=C\C=C/[C@@H](C)C(=O)O)[C@H]1CN[C@H](C(=O)O)[C@@H]1CC(=O)O		-9.05%
CC[N+](C)(CC)CCC[n+]1c(-c2ccccc2)c2cc(N)ccc2c2ccc(N)cc21	8.91 µM (active)	
CCN1C[C@]2(COC)C(O)C[C@H](OC)[C@@]34C5C[C@]6(O)C(OC)C(O)[C@](OC(C)=O)(C5C6OC(=O)c5ccccc5)C(C(OC)C23)C14 (stereo partly specified)		4.87%
COc1ccc(C2Oc3c(I)c(OC)cc(OC)c3CC2O)cc1OC (stereo unspecified)		-4.29%
N[C@H](Cc1o[nH]c(=O)c1Cl)C(=O)O		3.74%
Nc1ccc(-c2ccc(N)c(N)c2)cc1N		7.8%
CCCCCCCCCCCCCC(=O)O[C@@H]1[C@@H](C)[C@@]2(O)[C@@H](C=C(CO)C[C@]3(O)C(=O)C(C)=C[C@@H]23)[C@@H]2C(C)(C)[C@]12OC(C)=O		3.48%
Cc1ccc(NC(=O)N(Cc2ccc3c(c2)OCO3)C2CCN(Cc3ccccc3)CC2)cc1F		4.08%
O=C(Nc1cccc(F)c1)N1CC[C@@]2(CCCN(C(=O)Oc3ccccc3)C2)C1		2.93%
CO[C@@H]1C[C@@H](C[C@H]2CC[C@H](C)[C@@H]([C@@H](C)C(=O)O)O2)O[C@]2(O[C@](C)([C@H]3CC[C@@](C)(C4OC([C@H]5O[C@@](O)(CO)[C@H](C)C[C@@H]5C)C[C@@H]4C)O3)C[C@H]2C)[C@@H]1C (stereo partly specified)		10.2%
CN1C2CC3CC1C(O3)C2O (stereo unspecified)		-5.48%
CC(C)(O)c1[se]c2ccccc2c1I		-15.8%
COc1ccc2c3c1OC1CC(O)C=C[C@@]31CCN(C)C2 (stereo partly specified)		-3.65%
C[C@]12CC[C@H](O)C[C@@H]1CC[C@H]1[C@H]2CC[C@]2(C)C(=O)CC[C@@H]12		-9.44% and 0.624% and 3.94%
C[C@@H]1C[C@@H]2O[C@H]2/C=C\C=C\C(=O)Cc2c(Cl)c(O)cc(O)c2C(=O)O1		-4.25%

SMILES	Potency	max response, negative = inhibition
C[C@]12O[C@H](C[C@@]1(O)C(=O)O)n1c3ccccc3c3c4c(c5c6ccccc6n2c5c31)CNC4=O		0.321%
CNC(C)[C@@H](O)c1ccccc1 (stereo partly specified)		2.28%
COC([CH2][Hg])CNC(=O)c1ccccc1OCC(=O)O (stereo unspecified)	5.62 µM (active)	
COc1ccc2[nH]cc(CCNCc3ccc(Br)cc3)c2c1		5.83%
CC[N+]1(CCOC(=O)C(O)(c2ccccc2)c2ccccc2)CCCCC1		4.12%
N#Cc1c(Cl)c(Cl)c(Cl)c(C#N)c1Cl	0.794 µM (active)	
CCN1C[C@]2(C)CC[C@H](O)[C@@]34[C@@H]5CC6[C@@H](OC)C[C@@](O)([C@@H]5[C@@H]6O)[C@H](C[C@@H]23)[C@H]14		0.208%
COC(=O)N1C(c2ccccc2)C1c1ccccc1 (stereo unspecified)		8.84%
Cc1nnc(NC(=O)c2cccn(Cc3cccc(F)c3)c2=O)s1		12.7%
CC(=O)[O][Sn]([c]1ccccc1)([c]1ccccc1)[c]1ccccc1	2.24 µM (active)	
CC(=O)OC1C2CCC3C1(CC(O)[C@@]1(O)[C@@H](CC(O)C1(C)C)[C@]3(C)O)C[C@@]2(C)O (stereo partly specified)		0.185%
CC(=O)OC1C2(CC3N4C(=O)C5(CO)SSC4(CC31O)C(=O)N5C)OC(C)C(C)(C)C2=O (stereo unspecified)	39.8 µM (active)	
Cc1cccc2c3c(ccc12)C1=C(C(=O)C3=O)C(C)CO1 (stereo unspecified)	5.62 µM (active)	
c1ccc(CCCCN2CCC(c3ccccc3)CC2)cc1		6.23% and 8.72%
CCOC(=O)c1ncn2c1[C@@H]1CCCN1C(=O)c1cc(OC)ccc1-2		-6.26%
COc1ccc(CN2C(=O)NC(=O)/C(=C\c3ccc(OC)c(OC)c3OC)C2=O)cc1	70.8 µM (active)	
c1ccc2c(c1)[I+]c1ccccc1-2		-6.32%
CCCCC/C=C\C/C=C\C/C=C\CCCCCCC(=O)NCCO		-6.07% and 11.4% and 0.788%
CCCCCCCCc1[se]c2ccccc2c1Br		0.449%
O=C(O)CCn1cc(C=C2C(=O)NC(=S)NC2=O)c(-c2cccc(Br)c2)n1	25.1 µM (active)	
C[C@H]1CC[C@@]2(NC1)O[C@@H]1C[C@H]3[C@@H]4CC=C5C[C@@H](O)CC[C@]5(C)[C@@H]4CC[C@]3(C)[C@@H]1[C@@H]2C		-0.658%
COC1=C[C@]23CCCN2CCc2cc4c(cc2[C@@H]3[C@@H]1O)OCO4		-4.23%
CCC(C)C(=O)O[C@@H]1C[C@@]2(C)C(c3ccoc3)OC(=O)CC23OC2(C)O[C@@]14[C@@]1(C)C(CC(=O)OC)C5(C)CC1(O)C(O)(C5OC(=O)C1(C)OC1C)C(OC(C)=O)[C@@]34O2 (stereo partly specified)		-0.0436%

SMILES	Potency	max response, negative = inhibition
CC(=O)NBr		-2.36%
CN1CCCC(=C(c2cccs2)c2cccs2)C1		3.88%
O=P1(Oc2ccccc2)CC(O)C(O)C(COCc2ccccc2)O1 (stereo unspecified)		-0.629%
CCCCC/C=C\C/C=C\C/C=C\C=C\[C@H](CCCC(=O)O)OO		7.28% and 4.32%
CCCCC/C=C\C/C=C\C/C=C\C/C=C\CCCCCC(=O)NCCO	35.5 µM (active)	17.7% and -2.94% and 0.308%
CN(C)C[C@H]1CCCC[C@]1(O)c1cccc(O)c1		1.62%
Cc1ccc(-n2c(/C=C/c3cccc(C(F)(F)F)c3)nc3ccccc3c2=O)cc1		9.47%
C[C@@]12CCC3C(CC[C@@H]4CC(O)CC[C@@]34C)C1CCC2O (stereo partly specified)		-4.26%
CC(C)(c1ccc(OC[C@@H]2CO2)cc1)c1ccc(OC[C@H]2CO2)cc1		4.79%
CC[C@@H]1CN2CC[C@@H]1C[C@H]2[C@H](O)c1ccnc2ccc(OC)cc12		3.71%
C1CC[C@H]([C@@]23C[C@H](C[C@H]4CCCN[C@H]42)[C@@H]2CCCCN2C3)NC1		1.42%
CC(=O)c1c(O)c(C)c(O)c(Cc2c(O)c3c(c(C(=O)/C=C\c4ccccc4)c2O)OC(C)(C)C=C3)c1O	35.5 µM (active)	
Cc1cccc(Cn2cccc(C(=O)Nc3ccc4c(c3)OCCO4)c2=O)c1		10.5%
NC[C@H](O)c1ccc(O)cc1		6.55%
CCCCCCCCCCCCN=C(N)N		6.41%
COc1ccc2c3c1O[C@H]1C[C@@H](O)C=C[C@@]31CCN(C)C2		4.74% and -11.8%
NS(=O)(=O)c1ccc(CCNC(=O)c2ccc(Cl)c(S(=O)(=O)N3CCCCCC3)c2)cc1		6.51%
Cc1ncsc1CCCl		-5.72% and -13.2% and 18.1%
COc1cc(Cn2c(N)c(C(=O)NCc3ccco3)c3nc4ccccc4nc32)cc(OC)c1OC	79.4 µM (active)	
C[C@@]12CC[C@H]3[C@@H](CC[C@]4(O)C[C@H](O)CC[C@@]34C=O)[C@]1(O)CC[C@@H]2C1=CC(=O)OC1		6.85%
COC(=O)c1ccc2[se]c(CC3CCCCC3)c(I)c2c1		3.86%
